In PubChem BioAssay (NCATS):
Inconclusive results are not listed. Calls of active or inactive are those of the source. Unless noted, calls follow the shape of the dose curve; as a rule, active = well fitted curve in the direction sought with a large enough effect; inconclusive = small, poorly fitted or top-dose-only effect, or another doubt; inactive = no such curve, though single readings can be large; an effect the other way counts as inactive or inconclusive.

What was measured:
[1] = target: Glucocorticoid receptor (Homo sapiens) (UniProt P04150); assay: GR-GFP Redistribution (AID 450;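 active = compounds whose dose series gives a full or clear partial fitted curve of increased nuclear translocation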; also: potency is read from the fitted curve at half-maximal effect); conditions: U2OS GR-GFP nuclear translocation, laser cytometry, 2 h
Chain of Glucocorticoid receptor (Homo sapiens) (P04150 whole entry, looked up): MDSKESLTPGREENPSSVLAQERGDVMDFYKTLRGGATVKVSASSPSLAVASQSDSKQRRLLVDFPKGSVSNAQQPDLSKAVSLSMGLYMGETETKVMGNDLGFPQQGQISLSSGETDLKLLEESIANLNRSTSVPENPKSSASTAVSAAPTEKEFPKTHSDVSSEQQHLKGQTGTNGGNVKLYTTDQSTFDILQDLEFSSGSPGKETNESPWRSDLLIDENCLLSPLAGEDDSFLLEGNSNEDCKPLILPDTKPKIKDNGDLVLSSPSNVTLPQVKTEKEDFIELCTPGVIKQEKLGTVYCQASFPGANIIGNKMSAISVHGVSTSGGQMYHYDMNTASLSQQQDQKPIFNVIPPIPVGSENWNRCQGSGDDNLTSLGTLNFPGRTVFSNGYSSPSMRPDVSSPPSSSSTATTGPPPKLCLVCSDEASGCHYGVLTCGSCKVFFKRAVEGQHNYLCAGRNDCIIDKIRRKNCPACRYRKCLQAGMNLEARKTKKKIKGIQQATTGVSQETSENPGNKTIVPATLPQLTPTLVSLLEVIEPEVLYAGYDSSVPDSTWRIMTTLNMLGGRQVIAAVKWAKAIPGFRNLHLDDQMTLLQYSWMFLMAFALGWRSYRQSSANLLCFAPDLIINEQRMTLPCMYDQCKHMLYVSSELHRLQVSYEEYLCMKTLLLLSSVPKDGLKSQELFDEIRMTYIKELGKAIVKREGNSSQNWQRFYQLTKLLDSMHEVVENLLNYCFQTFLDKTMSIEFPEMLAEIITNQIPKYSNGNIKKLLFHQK

[2] = S16 Schwann cell viability assay (CellTiter-Glo assay) (AID 624031); conditions: S16 rat Schwann cells viability, 24 h; series mostly up to 25.7 µM;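 also: native untransfected S16 rat Schwann cells; cellular ATP luminescence as a viability measure; nearly all actives have a fitted effect of over 70% in size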
In short: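 Rat S16 Schwann cells without reporter constructs received compound or DMSO for 24 h at 37 °C under 5% CO2. Cellular ATP was then quantified by CellTiter-Glo luminescence, with vehicle wells defined as 0% activity and cell-free wells as reference.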

ATS189 = assay: qHTS profiling for inhibitors of Plasmodium falciparum proliferation (AID 504749); also: nearly all actives have a fitted effect of over 60% in size; conditions: P. falciparum in erythrocytes, SYBR Green DNA, 72 h; series mostly up to 12.8 µM
In short: (§1)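 Each compound contacts P. falciparum-infected red blood cells for 72 h at 37 C; lysis buffer (Tris, EDTA, saponin, Triton X, SYBR Green I) is added and fluorescence measured next morning; values normalized to controls.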

ATS95 = assay: as above; conditions: P. falciparum in erythrocytes, SYBR Green DNA, 72 h; series mostly up to 12.8 µM
In short: as §1

CP194 = assay: as above; conditions: P. falciparum in erythrocytes, SYBR Green DNA, 72 h; series mostly up to 12.8 µM
In short: as §1

CP201 = assay: as above; conditions: P. falciparum in erythrocytes, SYBR Green DNA, 72 h; series mostly up to 12.8 µM
In short: as §1

CP237 = assay: as above; conditions: P. falciparum in erythrocytes, SYBR Green DNA, 72 h; series mostly up to 12.8 µM
In short: as §1

CP250 = assay: as above; conditions: P. falciparum in erythrocytes, SYBR Green DNA, 72 h; series mostly up to 12.8 µM
In short: as §1

CP260 = assay: as above; conditions: P. falciparum in erythrocytes, SYBR Green DNA, 72 h; series mostly up to 12.8 µM
In short: as §1

CP266 = assay: as above; conditions: P. falciparum in erythrocytes, SYBR Green DNA, 72 h; series mostly up to 12.8 µM
In short: as §1

CP286 = assay: as above; conditions: P. falciparum in erythrocytes, SYBR Green DNA, 72 h; series mostly up to 12.8 µM
In short: as §1

CP315 = assay: as above; conditions: P. falciparum in erythrocytes, SYBR Green DNA, 72 h; series mostly up to 12.8 µM
In short: as §1

DIV17 = assay: as above; conditions: P. falciparum in erythrocytes, SYBR Green DNA, 72 h; series mostly up to 12.8 µM
In short: as §1

GB4 = assay: as above; conditions: P. falciparum in erythrocytes, SYBR Green DNA, 72 h; series mostly up to 12.8 µM
In short: as §1

HB3 = assay: as above; conditions: P. falciparum in erythrocytes, SYBR Green DNA, 72 h; series mostly up to 12.8 µM
In short: as §1

P93_24 = assay: as above; conditions: P. falciparum in erythrocytes, SYBR Green DNA, 72 h; series mostly up to 12.8 µM
In short: as §1

P94_40 = assay: as above; conditions: P. falciparum in erythrocytes, SYBR Green DNA, 72 h; series mostly up to 12.8 µM
In short: as §1

PAD = assay: as above; conditions: P. falciparum in erythrocytes, SYBR Green DNA, 72 h; series mostly up to 12.8 µM
In short: as §1

TAB109 = assay: as above; conditions: P. falciparum in erythrocytes, SYBR Green DNA, 72 h; series mostly up to 12.8 µM
In short: as §1

TAB165 = assay: as above; conditions: P. falciparum in erythrocytes, SYBR Green DNA, 72 h; series mostly up to 12.8 µM
In short: as §1

Measured: Potency

C[C@H](NCCC(c1ccccc1)c1ccccc1)c1ccccc1
inactive: [1] > 20.6 µM

CC(C)(C)NC(=O)[C@@H]1CC[C@@H]2[C@@H]3CC[C@@H]4NC(=O)C=C[C@@]4(C)[C@H]3CC[C@]21C
inactive: [1] > 20.6 µM | [2] | ATS189 | ATS95 | CP194 | CP201 | CP237 | CP250 | CP260 | CP266 | CP286 | CP315 | DIV17 | GB4 | HB3 | P93_24 | P94_40 | PAD | TAB109 | TAB165

COC(=O)[C@@H]1[C@@H]2C[C@H]3c4[nH]c5cc(OC)ccc5c4CCN3C[C@@H]2C[C@H](OC(=O)c2cc(OC)c(OC)c(OC)c2)[C@H]1OC
inactive: [1] > 20.6 µM

c1ccc2c(c1)CCC[C@@H]2C1=NCCN1
inactive: [2] | ATS189 | ATS95 | CP194 | CP201 | CP237 | CP250 | CP260 | CP266 | CP286 | CP315 | DIV17 | GB4 | HB3 | P93_24 | P94_40 | PAD | TAB109 | TAB165

N[C@H](Cc1cc(I)c(Oc2cc(I)c(O)c(I)c2)c(I)c1)C(=O)O
inactive: [1] > 20.6 µM

C[C@@]12CCC(=O)C[C@@H]1CC(=O)[C@H]1[C@H]3CCC[C@]3(C)C(=O)C[C@@H]12 (tested in a mixture with another compound)
inactive: [1] > 20.6 µM

CC1(C)S[C@@H]2[C@H](NC(=O)[C@@H](N)c3ccccc3)C(=O)N2[C@H]1C(=O)O[C@H]1OC(=O)c2ccccc21
inactive: [2] | ATS189 | ATS95 | CP194 | CP201 | CP237 | CP250 | CP260 | CP266 | CP286 | CP315 | DIV17 | GB4 | HB3 | P93_24 | P94_40 | PAD | TAB109 | TAB165

CC(C)n1c(/C=C\[C@@H](O)C[C@@H](O)CC(=O)O)c(-c2ccc(F)cc2)c2ccccc21
inactive: [1] > 20.6 µM

CC(C)(C)NC(=O)[C@@H]1C[C@H]2CCCC[C@@H]2CN1C[C@H](O)[C@H](Cc1ccccc1)NC(=O)[C@@H](CC(N)=O)NC(=O)c1ccc2ccccc2n1
inactive: [1] > 20.6 µM

CCC(C)(C)C(=O)O[C@@H]1C[C@H](C)C=C2C=C[C@H](C)[C@@H](CC[C@H]3C[C@@H](O)CC(=O)O3)[C@H]21
inactive: [1] > 20.6 µM | [2] | ATS189 | ATS95 | CP194 | CP201 | CP237 | CP250 | CP260 | CP266 | CP286 | CP315 | DIV17 | P93_24 | TAB109

COc1ccccc1OC[C@H](O)CO
inactive: [2] | ATS189 | ATS95 | CP194 | CP201 | CP237 | CP250 | CP260 | CP266 | CP286 | CP315 | DIV17 | GB4 | HB3 | P93_24 | P94_40 | PAD | TAB109 | TAB165

N[C@H](Cc1cc(I)c(Oc2ccc(O)c(I)c2)c(I)c1)C(=O)O
inactive: [1] > 20.6 µM

COc1ccc2c(c1)N(C[C@@H](C)CN(C)C)c1ccccc1S2
inactive: [1] > 20.6 µM | ATS189 | ATS95 | CP194 | CP201 | CP250 | CP260 | CP286 | CP315 | HB3 | P93_24 | P94_40 | PAD | TAB109 | TAB165

CC(=O)O[C@H]1C[C@H]2CC[C@@H]3[C@@H](CC[C@]4(C)[C@H](OC(C)=O)[C@H]([N+]5(C)CCCCC5)C[C@@H]34)[C@]2(C)C[C@H]1[N+]1(C)CCCCC1
inactive: [1] > 20.6 µM

COc1cc(OC)c2c(c1Cl)O[C@@]1(C2=O)[C@H](C)CC(=O)C[C@@H]1OC
inactive: [1] > 20.6 µM

COc1cccc(-c2nc(NCCc3c[nH]c4ccc(OC)cc34)c3ccccc3n2)c1
inactive: [1] > 46 µM

CC[C@H]1NC(=O)c2cc(S(N)(=O)=O)c(Cl)cc2N1
inactive: [1] > 20.6 µM | [2] | ATS189 | ATS95 | CP194 | CP201 | CP237 | CP250 | CP260 | CP266 | CP286 | CP315 | DIV17 | GB4 | HB3 | P93_24 | P94_40 | PAD | TAB109 | TAB165

CCO[C@H]1O[C@@H]([C@H](COCc2ccccc2)OCc2ccccc2)[C@@H](OCc2ccccc2)[C@H]1O
inactive: [1] > 20.6 µM | [2] | ATS95 | CP194 | CP201 | CP237 | CP250 | CP260 | CP286 | CP315 | PAD | TAB109

C[C@@H]1O[C@H](O[C@@H]2[C@H](C)O[C@H](O[C@@H]3[C@H](C)O[C@H](O[C@H]4CC[C@]5(C)[C@@H](CC[C@@H]6[C@H]5C[C@@H](O)[C@]5(C)[C@@H](C7=CC(=O)OC7)CC[C@]65O)C4)C[C@@H]3O)C[C@@H]2O)C[C@H](O)[C@@H]1O
inactive: [1] > 20.6 µM

CCc1c(C)[nH]c2c1C(=O)[C@H](CN1CCOCC1)CC2
inactive: [2] | ATS189 | ATS95 | CP194 | CP201 | CP237 | CP250 | CP260 | CP266 | CP286 | CP315 | DIV17 | GB4 | HB3 | P93_24 | P94_40 | PAD | TAB109 | TAB165
